# Results as given in the supplement of paper PMC6411743.
# ± gives the standard deviation of the averaged measurements. Targets with the largest changes are over-represented here; the source holds about 6,500 in all.
# What was measured:
# Assay in all cases: NP40-soluble protein abundance relative to vehicle (solubility fold change) (ratio); higher = more soluble protein in presence of ATP
# [1] = biological target: T1, A6NG45|Q13162 (UniProt Q13162)
# T1 sequence (whole entry): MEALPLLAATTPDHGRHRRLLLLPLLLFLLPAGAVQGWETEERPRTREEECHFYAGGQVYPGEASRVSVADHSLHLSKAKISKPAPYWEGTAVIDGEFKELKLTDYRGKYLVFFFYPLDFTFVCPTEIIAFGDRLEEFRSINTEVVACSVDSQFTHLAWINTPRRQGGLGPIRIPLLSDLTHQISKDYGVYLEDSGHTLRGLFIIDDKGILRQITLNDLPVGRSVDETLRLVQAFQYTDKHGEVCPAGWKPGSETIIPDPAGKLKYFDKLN
# How it was run: (§1)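 Eight concentrations, 0.1 to 10 mM, were tested on Jurkat crude lysate for 10 min at room temperature and then 3 min at 37 °C, in three independent experiments. The lysate was solubilised with 0.8% NP40 and benzonase, ultracentrifuged, and the supernatant TMT-labelled for LC-MS/MS. Each value is the fold change against the detergent-processed vehicle in its own replicate, from vsn-normalised intensities.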
# [2] = biological target: T2, E7ET89|Q86UW9|Q86UW9-2 (UniProt Q86UW9)
# T2 sequence (whole entry): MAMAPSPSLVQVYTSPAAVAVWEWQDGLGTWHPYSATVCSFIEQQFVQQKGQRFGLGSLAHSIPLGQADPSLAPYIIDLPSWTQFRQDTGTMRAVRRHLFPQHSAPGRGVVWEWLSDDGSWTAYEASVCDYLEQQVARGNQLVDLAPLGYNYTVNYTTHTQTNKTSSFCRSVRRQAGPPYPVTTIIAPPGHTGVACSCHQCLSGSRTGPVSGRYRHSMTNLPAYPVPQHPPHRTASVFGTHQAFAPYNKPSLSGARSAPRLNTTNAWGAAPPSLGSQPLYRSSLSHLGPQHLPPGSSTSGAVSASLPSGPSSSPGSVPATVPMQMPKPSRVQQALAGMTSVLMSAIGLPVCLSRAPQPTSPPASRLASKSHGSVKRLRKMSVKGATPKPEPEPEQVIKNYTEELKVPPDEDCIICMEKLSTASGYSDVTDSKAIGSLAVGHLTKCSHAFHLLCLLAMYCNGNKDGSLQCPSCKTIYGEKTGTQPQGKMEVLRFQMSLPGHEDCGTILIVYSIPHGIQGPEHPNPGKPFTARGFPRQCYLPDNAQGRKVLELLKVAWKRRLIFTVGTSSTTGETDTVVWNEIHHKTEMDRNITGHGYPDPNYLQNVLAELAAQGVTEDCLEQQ
# How it was run: as §1
# [3] = biological target: T3, F5GY05|A0A0D9SEJ5|Q96EK7 (UniProt Q96EK7)
# T3 sequence (whole entry): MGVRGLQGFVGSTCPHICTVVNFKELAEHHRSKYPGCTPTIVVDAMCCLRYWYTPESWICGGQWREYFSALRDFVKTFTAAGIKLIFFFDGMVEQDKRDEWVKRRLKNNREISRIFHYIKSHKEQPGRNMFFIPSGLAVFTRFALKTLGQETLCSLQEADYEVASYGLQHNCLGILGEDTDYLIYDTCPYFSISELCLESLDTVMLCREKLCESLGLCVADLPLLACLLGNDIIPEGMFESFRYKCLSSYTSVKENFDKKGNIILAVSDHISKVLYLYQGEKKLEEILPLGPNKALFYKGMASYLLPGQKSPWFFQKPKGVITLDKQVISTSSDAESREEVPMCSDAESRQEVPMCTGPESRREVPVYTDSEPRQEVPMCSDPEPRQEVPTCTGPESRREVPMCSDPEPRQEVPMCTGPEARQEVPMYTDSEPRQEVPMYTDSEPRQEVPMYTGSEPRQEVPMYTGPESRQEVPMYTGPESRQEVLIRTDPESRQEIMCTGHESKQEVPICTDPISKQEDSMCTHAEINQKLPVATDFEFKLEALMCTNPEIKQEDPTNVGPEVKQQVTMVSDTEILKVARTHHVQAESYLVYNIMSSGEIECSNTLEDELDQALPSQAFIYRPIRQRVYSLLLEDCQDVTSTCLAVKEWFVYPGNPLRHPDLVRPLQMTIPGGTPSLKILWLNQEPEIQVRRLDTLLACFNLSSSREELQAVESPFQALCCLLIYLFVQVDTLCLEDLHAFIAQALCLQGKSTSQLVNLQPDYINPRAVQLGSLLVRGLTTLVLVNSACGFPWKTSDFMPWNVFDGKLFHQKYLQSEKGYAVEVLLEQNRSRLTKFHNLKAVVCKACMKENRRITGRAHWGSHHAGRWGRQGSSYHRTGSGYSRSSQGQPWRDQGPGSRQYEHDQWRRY
# How it was run: as §1
# [4] = biological target: T4, F5H514|O95267|O95267-2 (UniProt O95267)
# T4 sequence (whole entry): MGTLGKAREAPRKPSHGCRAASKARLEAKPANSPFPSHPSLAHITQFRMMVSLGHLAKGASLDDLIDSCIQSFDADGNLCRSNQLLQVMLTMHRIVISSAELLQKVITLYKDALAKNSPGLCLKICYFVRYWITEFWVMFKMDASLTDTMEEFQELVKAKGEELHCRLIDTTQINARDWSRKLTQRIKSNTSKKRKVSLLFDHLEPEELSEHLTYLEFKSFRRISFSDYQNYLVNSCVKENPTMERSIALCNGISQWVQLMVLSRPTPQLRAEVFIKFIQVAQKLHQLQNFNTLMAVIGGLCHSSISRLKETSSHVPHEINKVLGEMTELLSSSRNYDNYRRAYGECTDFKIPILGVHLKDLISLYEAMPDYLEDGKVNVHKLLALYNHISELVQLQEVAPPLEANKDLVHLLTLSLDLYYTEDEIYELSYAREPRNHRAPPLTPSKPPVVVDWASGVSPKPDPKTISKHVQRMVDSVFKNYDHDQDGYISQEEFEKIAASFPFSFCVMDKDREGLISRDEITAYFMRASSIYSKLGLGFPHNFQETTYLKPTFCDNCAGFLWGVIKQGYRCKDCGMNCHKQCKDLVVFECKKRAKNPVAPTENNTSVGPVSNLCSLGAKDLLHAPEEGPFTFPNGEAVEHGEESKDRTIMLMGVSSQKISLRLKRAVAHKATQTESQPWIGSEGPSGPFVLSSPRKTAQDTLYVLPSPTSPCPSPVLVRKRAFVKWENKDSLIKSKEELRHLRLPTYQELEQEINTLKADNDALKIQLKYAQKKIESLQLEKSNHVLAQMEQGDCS
# How it was run: as §1
smiles,measurement,setting,value
Nc1ncnc2c1ncn2[C@@H]1O[C@H](COP(=O)(O)OP(=O)(O)OP(=O)(O)O)[C@@H](O)[C@H]1O [adenosine triphosphate],NP40-soluble protein abundance,[1]; concentration: 1mM,1.07 ± 0.057
same,NP40-soluble protein abundance,[1]; concentration: 2mM,1.01 ± 0.042
same,NP40-soluble protein abundance,[1]; concentration: 4mM,0.975 ± 0.041
same,NP40-soluble protein abundance,[1]; concentration: 6mM,0.953 ± 0.07
same,NP40-soluble protein abundance,[1]; concentration: 8mM,1.03 ± 0.034
same,NP40-soluble protein abundance,[1]; concentration: 10mM,0.992 ± 0.033
same,NP40-soluble protein abundance,[2]; concentration: 1mM,0.936 ± 0.2
same,NP40-soluble protein abundance,[2]; concentration: 2mM,1.09 ± 0.15
same,NP40-soluble protein abundance,[2]; concentration: 4mM,1.05 ± 0.11
same,NP40-soluble protein abundance,[2]; concentration: 6mM,1.04 ± 0.039
same,NP40-soluble protein abundance,[2]; concentration: 8mM,1.03 ± 0.086
same,NP40-soluble protein abundance,[2]; concentration: 10mM,1.04 ± 0.035
same,NP40-soluble protein abundance,[3]; concentration: 1mM,1.03 ± 0.013
same,NP40-soluble protein abundance,[3]; concentration: 2mM,1.0493 ± 0.001
same,NP40-soluble protein abundance,[3]; concentration: 4mM,1.07 ± 0.017
same,NP40-soluble protein abundance,[3]; concentration: 6mM,1.06 ± 0.06
same,NP40-soluble protein abundance,[3]; concentration: 8mM,1.07 ± 0.02
same,NP40-soluble protein abundance,[3]; concentration: 10mM,1.08 ± 0.052
same,NP40-soluble protein abundance,[4]; concentration: 1mM,1.04 ± 0.12
same,NP40-soluble protein abundance,[4]; concentration: 2mM,1.09 ± 0.046
same,NP40-soluble protein abundance,[4]; concentration: 4mM,1.19 ± 0.15
same,NP40-soluble protein abundance,[4]; concentration: 6mM,1.21 ± 0.13
same,NP40-soluble protein abundance,[4]; concentration: 8mM,1.14 ± 0.065
same,NP40-soluble protein abundance,[4]; concentration: 10mM,1.24 ± 0.15
